Results from PubChem BioAssay (Tox21).
Where “and” joins values, the source holds several entries; their conditions need not be identical. Identical values can stand only once. Calls of active or inactive are those of the source. A call without a number means that no potency is given here. Unless noted, calls follow the shape of the dose curve; as a rule, active = well fitted curve in the direction sought with a large enough effect in the repeat runs; inconclusive = weak or mixed curves; inactive = no such curve, though single readings can be large; an effect the other way counts as inactive or inconclusive.

Experiments:
[1] = qHTS assay to identify small molecule antagonists of the thyroid receptor (TR) signaling pathway - cell viability counter screen (AID 743064); also: nearly all actives have a fitted effect of over 50% in size; also: potency is read from the fitted curve at half-maximal effect
Method in brief: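 Viability of T3-stimulated (1 nM final) GH3.TRE-Luc cells is measured by CellTiter-Fluor fluorescence after 23.5 h compound exposure at 37 °C plus 30 min reagent incubation.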

[2] = qHTS assay to identify small molecule antagonists of the thyroid receptor (TR) signaling pathway (AID 743065); also: nearly all actives have a fitted effect of over 55% in size
Method in brief: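 Antagonism measured as loss of luciferase signal in GH3 cells stably carrying a TRE-luciferase reporter, co-treated with compound and T3 (1 nM final) for 23.5 h at 37 C. Viability was read in the same well by CellTiter-Fluor.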

[3] = test system: thyroid hormone receptor (rat, GH3 cells); test: qHTS assay to identify small molecule agonists of the thyroid receptor (TR) signaling pathway (AID 743066; calls by dose curve)
[4] = qHTS assay to identify small molecule antagonists of the estrogen receptor alpha (ER-alpha) signaling pathway - cell viability counter screen (AID 743074; calls by dose curve; also: nearly all actives have a fitted effect of over 45% in size)
[5] = qHTS assay to identify small molecule antagonists of the estrogen receptor alpha (ER-alpha) signaling pathway using the BG1 cell line - cell viability counter screen (AID 743081);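 also: compound given together with 17beta-estradiol as the ER stimulus; nearly all actives have a fitted effect of over 45% in size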
Aromatase (Homo sapiens) = Aromatase (Homo sapiens) (UniProt P11511); test: qHTS assay to identify aromatase inhibitors (AID 743083); also: nearly all actives have a fitted effect of over 55% in size; also: potency is read from the fitted curve at half-maximal effect
[6] = target: Estrogen receptor (Homo sapiens) (UniProt P03372); test: qHTS assay to identify small molecule antagonists of the estrogen receptor alpha (ER-alpha) signaling pathway (AID 743069; active = well fitted curve in the direction sought with a large enough effect in the signal ratio in the repeat runs, not every such curve was filed as active; inconclusive = weak or mixed curves, or effect the other way; inactive = no such curve, though single readings can be large or run the other way; the % refers to the signal ratio; also: potency is read from the fitted curve at half-maximal effect)
Method in brief: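 Fluorescence intensity from a beta-lactamase FRET substrate served as the read-out. Cells: HEK293 with stably integrated ER-alpha-UAS-bla reporter. Agonist 17beta-estradiol was co-added with compounds; incubation 18 hr at 37C, substrate 2 hr at room temperature.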

[7] = target: Estrogen receptor (Homo sapiens) (UniProt P03372); test: qHTS assay to identify small molecule agonists of the estrogen receptor alpha (ER-alpha) signaling pathway (AID 743075; calls by dose curve; also: potency is read from the fitted curve at half-maximal effect)
[8] = target: Estrogen receptor (Homo sapiens) (UniProt P03372); test: qHTS assay to identify small molecule agonists of the estrogen receptor alpha (ER-alpha) signaling pathway using the BG1 cell line (AID 743079); conditions: BG1Luc4E2 cells, ERE-luciferase agonist, 22 h; also: nearly all actives have a fitted effect of over 20% in size
[9] = qHTS assay to identify small molecule antagonists of the estrogen receptor alpha (ER-alpha) signaling pathway using the BG1 cell line (AID 743080; calls by dose curve;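 also: BG1 cells stimulated with 17beta-estradiol alongside compound; potency is read from the fitted curve at half-maximal effect; nearly all actives have a fitted effect of over 25% in size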)
Method in brief: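 Readout is ONE-Glo luminescence, taken 30 min at room temperature after reagent addition, preceded by a CellTiter-Fluor viability read; BG1-Luc-4E2 cells had received compound and 17beta-estradiol for 21.5 h at 37 C.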

Sequence of Estrogen receptor (Homo sapiens) (P03372 whole entry, looked up): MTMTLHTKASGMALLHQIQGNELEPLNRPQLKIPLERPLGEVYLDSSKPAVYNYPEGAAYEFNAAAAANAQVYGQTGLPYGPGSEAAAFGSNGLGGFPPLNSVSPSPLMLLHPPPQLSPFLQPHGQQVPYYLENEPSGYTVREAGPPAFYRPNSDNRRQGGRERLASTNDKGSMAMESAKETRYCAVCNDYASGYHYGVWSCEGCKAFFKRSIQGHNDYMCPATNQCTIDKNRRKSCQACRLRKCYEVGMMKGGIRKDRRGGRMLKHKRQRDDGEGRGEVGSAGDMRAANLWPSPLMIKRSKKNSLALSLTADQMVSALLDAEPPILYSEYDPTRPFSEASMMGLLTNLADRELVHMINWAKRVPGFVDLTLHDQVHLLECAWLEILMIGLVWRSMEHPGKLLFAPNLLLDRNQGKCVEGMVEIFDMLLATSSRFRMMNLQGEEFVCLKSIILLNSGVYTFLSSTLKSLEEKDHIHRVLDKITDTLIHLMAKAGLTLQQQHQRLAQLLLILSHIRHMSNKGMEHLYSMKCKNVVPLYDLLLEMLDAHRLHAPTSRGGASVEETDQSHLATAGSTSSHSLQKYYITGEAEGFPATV
Sequence of Aromatase (Homo sapiens) (P11511 whole entry, looked up): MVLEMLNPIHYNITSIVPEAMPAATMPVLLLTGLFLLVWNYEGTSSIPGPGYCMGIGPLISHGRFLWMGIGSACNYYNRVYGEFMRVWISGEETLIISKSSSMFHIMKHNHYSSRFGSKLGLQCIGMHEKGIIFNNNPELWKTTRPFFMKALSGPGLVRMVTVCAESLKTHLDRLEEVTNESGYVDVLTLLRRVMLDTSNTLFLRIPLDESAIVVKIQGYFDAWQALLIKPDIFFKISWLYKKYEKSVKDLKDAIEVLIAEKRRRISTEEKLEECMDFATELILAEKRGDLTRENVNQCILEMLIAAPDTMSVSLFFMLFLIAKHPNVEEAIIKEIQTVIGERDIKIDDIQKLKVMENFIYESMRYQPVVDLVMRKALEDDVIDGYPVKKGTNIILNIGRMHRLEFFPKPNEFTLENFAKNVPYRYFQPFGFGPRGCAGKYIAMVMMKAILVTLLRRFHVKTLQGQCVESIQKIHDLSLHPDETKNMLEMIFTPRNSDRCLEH

| Compound | Potency [1] | Potency [2] | Potency [3] | Potency [4] | Potency [5] | Potency (Aromatase (Homo sapiens)) | Potency [6] | Potency [7] | activation ([8]; at 32.5 µM (top of the series)) | activation ([8]; at 70.3 µM (top of the series)) | Potency [9] |
| --- | --- | --- | --- | --- | --- | --- | --- | --- | --- | --- | --- |
| CC1=C2[C@H]3OC(=O)[C@@H](C)[C@@H]3CC[C@@]2(C)C=CC1=O | inactive | inactive | inactive | inactive | inactive | inactive | – | – | – | – | – |
| CC(=O)OCC1=C(C(=O)O)N2C(=O)[C@@H](N)[C@H]2SC1 | inactive | inactive | inactive | inactive | inactive | inactive | – | – | – | – | – |
| Oc1ccc2c3c1O[C@H]1[C@@H](O)C=C[C@H]4[C@@H](C2)NCC[C@@]341 | inactive | inactive | inactive | inactive | – | inactive | – | – | – | – | – |
| CNC(=O)Oc1cc(C)c(N(C)C)c(C)c1 | inactive | inactive | inactive | inactive | inactive | inactive | – | – | – | – | – |
| ClCCCCl | inactive | inactive | inactive | inactive | inactive | inactive | – | – | – | – | – |
| O=S1(=O)OCCO1 | inactive | inactive | inactive | inactive | inactive | inactive | – | – | – | – | – |
| O=c1[nH]c2ccccc2o1 | inactive | inactive | inactive | inactive | inactive | inactive | – | – | – | – | – |
| CC(C)C(C)(N)C#N (configuration not stated) | inactive | inactive | inactive | – | inactive | inactive | – | – | – | – | – |
| CCCOc1nn(C(=O)NS(=O)(=O)c2ccccc2C(=O)OC)c(=O)n1C | inactive | inactive | inactive | – | inactive | inactive | – | – | – | – | – |
| C=CCc1cc(OC)c2c(c1)OCO2 | inactive | inactive | inactive | – | inactive | inactive | – | – | – | – | – |
| CC(C)NCC(O)c1ccc([N+](=O)[O-])cc1 (configuration not stated) | inactive | inactive | inactive | inactive | inactive | inactive | – | – | – | – | – |
| CC(C)c1ccc(O)cc1 | inactive | inactive | inactive | inactive | inactive | inactive | – | – | – | – | – |
| C[C@H]1CCCC(=O)CCC/C=C/c2cc(O)cc(O)c2C(=O)O1 | 23.4 µM (active) and 20 µM (active) | – | inactive | inactive | – | 23.4 µM (active) | 47.2 µM [inconclusive] (active) | 13.3 nM [inconclusive] (active) and 71.5 nM [inconclusive] (active) | -13.6% (active) | -34.9% (active) | 22.4 µM (active) |
